Measured values from PubChem BioAssay AID1159524 (National Center for Advancing Translational Sciences (NCATS), 2015).
The whole screen tested about 410,000 compounds, of which about 5,100 (1.2%) were called active. About 8% were inconclusive and are not listed. This is one part of a sample in which actives are shown more often than they occur. Unmarked numbers belong to inactive results. Calls follow the shape of the full dose curve; tested in HEK293T cells.

Experiment: High Throughput Screening for Foot and Mouth Disease Virus Antivirals; also: read-out not given here; nearly all actives have a fitted effect of over 45% in size
Conditions: FMDV antiviral cell-based qHTS; series mostly up to 57.9 µM; activity change, negative = inhibition: at the top concentration
% is scaled to controls: 0 for no effect and ±100 for the full control effect; potency is read from the fitted curve at half-maximal effect.

Row | Compound | activity change, negative = inhibition | Potency
1 | CCN1CCN(C(c2ccc(C)cc2)c2c(O)cc(C)n(Cc3ccco3)c2=O)CC1 (stereo not given) | -29.2% | 
2 | Cc1ccccc1OCC(=O)Nc1ccc(N2CCN(C(=O)C(C)C)CC2)c(Cl)c1 |  | 14.1 µM (active)
3 | CCc1nc(SCC(=O)Nc2ccccc2OC)n[nH]1 | 13.3% | 
4 | Cc1ccc(Cn2cc(CN3CC(N4CCN(C)CC4)CS3(=O)=O)nn2)cc1 (stereo not given) | -21.6% | 
5 | Cc1ccc2nc(-c3ccc(C)c(NC(=O)Cc4ccccc4)c3)oc2c1 | -20.8% | 
6 | Cc1[nH]c2ccccc2c1/C=C(/C#N)C(=O)NC(C)C | -22.7% | 
7 | O=C(COC(=O)C1(c2ccc(F)cc2)CCCC1)N1CCNC1=O | -14.5% | 
8 | CC(OC(=O)CN1C(=O)C2CCCCC2C1=O)C(=O)Nc1ncc(Cl)cc1Cl (stereo not given) | -9.05% | 
9 | C/C=C/c1ccc(OCC(=O)OCC(=O)Nc2c(C)nn(-c3ccccc3)c2C)c(OC)c1 | -22.7% | 
10 | CC(C)(CNC(=O)Cc1ccc(Cl)cc1Cl)N1CCOCC1 | 9.26% | 
11 | CN1CCN(c2ncncc2-c2ccc(C(=O)N(C)C)cc2)CC1 | 2.84% | 
12 | Cc1cc(C(=O)CCl)c(C)n1CC1COc2ccccc2O1 (stereo not given) |  | 12.6 µM (active)
13 | OC[C@@H]1CN(Cc2ccncc2)C[C@H](n2cnc3c(N4CCN(c5ccccc5)CC4)ncnc32)O1 |  | 12.6 µM (active)
14 | CC(C)(C)OC(=O)NNc1c2ccccc2nc2ccccc12 |  | 20 µM (active)
15 | Cc1cccc(NC(=O)Cn2c(C(F)(F)F)nc3ccccc32)c1C | -0.0408% | 
16 | CC1CCN(S(=O)(=O)c2ccc3c(ccn3CC(=O)O)c2)CC1 | -5.95% | 
17 | Nc1ncnc2c1ncn2C1CC(O)C(CO)O1 (stereo not given) | 18% | 
18 | CCC(C)(C)N=C(NC#N)Nc1cccnc1 | -21.6% | 
19 | Cc1nnc2n1N=C(c1ccc3c(c1)NC(=O)CO3)CS2 | 21.3% | 
20 | Cc1nc2cnc(N3CCN(C)CC3)nc2n(C[C@H]2CCCO2)c1=O | -18.4% | 
21 | COc1ccccc1C(=O)N[C@@H]1c2ccccc2C2(CCN(Cc3nc(C(C)C)cs3)CC2)[C@H]1O |  | 11.2 µM (active)
22 | COc1ccc(OC)c(CNC(=O)CN2C(=O)CCn3nc(-c4cn(C)c5ccccc45)cc32)c1 | -24.5% | 
23 | CCNc1ncc2ncc(=O)n(CCc3ccccc3)c2n1 | -17.7% | 
24 | COc1cccc(COc2ccc(N(C)S(=O)(=O)c3ccccc3)cc2)c1 | -21.3% | 
25 | CCS(=O)(=O)N1CCN(C(=O)c2cccs2)CC1 | -16.9% | 

Row | Compound | activity change, negative = inhibition | Potency
26 | CCOc1cc(/C=C(/C#N)c2ccc(Cl)cc2)cc(Cl)c1OCC(=O)O |  | 8.91 µM (active)
27 | N#CC(C#N)=Cc1cc(O)c(O)c([N+](=O)[O-])c1 | -7.05% | 
28 | CCCn1c(=N)n(CC(O)COc2ccccc2OC)c2ccccc21 (stereo not given) | -14.5% | 
29 | COC(C[C@@H]1O[C@@H]1C(=O)[C@H](C)OCc1ccccc1)OC | -10.1% | 
30 | COc1ncc2nc(-c3ccc(Cl)cc3)c(=O)n(C)c2n1 | 9.77% | 
31 | CN1CCN(C(=O)O[C@@H]2c3nccnc3C(=O)N2c2ccc(Cl)cn2)CC1 | -5.32% | 
32 | CCNS(=O)(=O)c1ccc(CCC(=O)N2CCN(c3ccc(OC)cc3)CC2)cc1 | -11.2% | 
33 | C/C(CCc1ccccc1)=N\NC(=O)c1ccc(CN2CCOCC2)cc1 | 4.23% | 
34 | O=C(c1cccc(Br)c1)N1CCN(Cc2cc(=O)n3nc(-c4ccccc4)sc3n2)CC1 | -16% | 
35 | CCn1cc(CN2CCC(C(=O)Nc3cccc(-c4cccc(Cl)c4)c3)CC2)c(C)n1 | -17.4% | 
36 | O=C(CCl)N(Cc1cccc([N+](=O)[O-])c1)c1cccc(Cl)c1 |  | 28.2 µM (active)
37 | CCOc1ccc(C(=O)c2cn(Cc3ccc(F)cc3)c3ccc(F)cc3c2=O)cc1 | -2.69% | 
38 | O=C(NCc1ccco1)C1(c2ccc(Cl)cc2)CCCC1 | -11.9% | 
39 | COc1ccc(Nc2ncnc3ccc(Br)cc23)c(OC)c1 |  | 3.98 µM (active)
40 | CCCc1ccc(-c2c(C)sc(NC(=O)c3ccnn3C)c2C#N)cc1 |  | 15.8 µM (active)
41 | Cc1cc(-c2ccnc(-n3ncc(C(=O)NC(C)(C)CO)c3C3CC3)n2)c(C)s1 | 6.73% | 
42 | CCOc1ccc2nc(N3CCCN(CCCn4cccn4)CC3)nc(C)c2c1 | -17.5% | 
43 | Cc1ccc(NC(=O)CSc2nc3c([nH]c4ccccc43)c(=O)n2-c2ccccc2)c(C)c1 | -23.2% | 
44 | CC(C)CCn1c(=O)c2c(nc3n2CCCN3Cc2ccccc2)n(C)c1=O | -24.9% | 
45 | COc1ccc(F)c(CN2CCC3(CCC(CNC(=O)c4ccn(C)n4)O3)CC2)c1 (stereo not given) | -12.4% | 
46 | COc1ccc(CS(=O)/C(Cl)=C(/Cl)C(=O)Nc2ccc(OC)nc2)cc1 (stereo not given) |  | 5.62 µM (active)
47 | COc1cccc(Nc2ncc3ncc(=O)n(C4CC4)c3n2)c1 | 15.6% | 
48 | O=C(CCc1nc(CN2CCN(S(=O)(=O)c3ccc(Br)cc3)CC2)no1)N1CCCCC1 | -18.9% | 
49 | Cc1ccc(OCCSc2nc3ccc(NC(=O)COc4ccc(C)cc4)cc3s2)cc1 | -5.33% | 
50 | CS(=O)(=O)N1CCC2(CC1)CN(Cc1cc(C(F)(F)F)cc(C(F)(F)F)c1)C2 | -10.7% | 

Row | Compound | activity change, negative = inhibition | Potency
51 | Cc1ccc(Nc2nc(CSc3nnc(-c4ccncc4)n3-c3ccccc3C)cs2)cc1 |  | 31.6 µM (active)
52 | COc1ccc(Nc2cc(C(=O)NCCCN(C)c3ccccc3)c3ccccc3n2)c(OC)c1 | -28% | 
53 | Cc1ccccc1C(CC(=O)c1cccs1)C(C#N)C#N (stereo not given) |  | 11.2 µM (active)
54 | O=C(NCc1ccc(F)cc1)C1CCN(C(=O)Nc2ccc(F)cc2)CC1 |  | inactive
55 | COC(=O)c1ccccc1-c1cc(C)cc2c1OC(CNC(=O)C1CCOC1)C2 (stereo not given) | 5.07% | 
56 | O=C1NC(=O)N(CCc2ccc(F)cc2)C(=O)/C1=C/C=C/c1ccccc1 |  | 10 µM (active)
57 | Cc1ccc(S(=O)(=O)c2nc(-c3ccco3)oc2SCC(=O)Nc2ccc(F)cc2)cc1 | 15.1% | 
58 | COc1ccc(CNc2ncncc2-c2ccccc2OC)c(OC)c1 | -28% | 
59 | COCC(=O)Nc1cc(C(=O)N2CCCC(c3ccccc3)CC2)c2c(c1)nc(-c1ccncc1)n2C (stereo not given) | -6.81% | 
60 | O=C(OCc1ccccc1F)c1ccc2c(c1)OCCO2 | 44.5% | 
61 | O=C(NCc1cccnc1)c1ccc(CS(=O)(=O)c2ccc(Br)cc2)o1 | -5.61% | 
62 | C=CC(=O)c1ccc2ccccc2c1 | -9.61% | 
63 | Cc1nc2cnc(N3CCNCC3)nc2n(Cc2ccc(F)cc2)c1=O | -10.8% | 
64 | Cc1occc1C(=O)Nc1cccc(S(=O)(=O)N2CCOCC2)c1 | 15.8% | 
65 | Cc1ccc(-n2cc3ccc([N+](=O)[O-])cc3n2)cc1 | -31.7% | 
66 | N#CCCn1c(=O)c(-c2cc(F)cc(F)c2)nc2cnc(Oc3ccccc3)nc21 | -7.27% | 
67 | CC1CCCCC1NC(=O)/C(C#N)=C/C=C/c1ccccc1[N+](=O)[O-] (stereo not given) |  | 28.2 µM (active)
68 | CCC1(C2CCN(C(=O)c3cccc(F)c3F)CC2)NC(=O)N(CCc2scnc2C)C1=O (stereo not given) | 7.43% | 
69 | Cn1c(=O)oc2cc(S(=O)(=O)N3CCC(C(=O)Nc4ccc(OC(F)(F)F)cc4)CC3)ccc21 | -14% | 
70 | CCCn1c(C)cc(C(=O)COC(=O)c2c(C)nn(-c3ccccc3)c2C)c1C |  | 35.5 µM (active)
71 | CN(C)C1CN(Cc2cn(Cc3ccccc3)nn2)S(=O)(=O)C1 (stereo not given) | -13.3% | 
72 | COc1ccc(S(=O)(=O)N2CCCCCC2)cc1C(=O)N(C)Cc1cccc(OC)c1OC | -17.4% | 
73 | CCOC(=O)c1ccc(NC(=O)c2nc(SCc3ccc(F)cc3)ncc2Cl)cc1 | -13.5% | 
74 | O=C1/C(=C\c2ccc([N+](=O)[O-])cc2)CS(=O)(=O)C/C1=C/c1ccc([N+](=O)[O-])cc1 |  | 2.24 µM (active)
75 | Cc1nnc(SCc2cc(=O)c3cc(F)ccc3[nH]2)n1C | 0.843% | 

Row | Compound | activity change, negative = inhibition | Potency
76 | CCc1ccc(-c2nn(-c3ccccc3C)cc2C(=O)N2CCN(C3CCS(=O)(=O)C3)CC2)cc1 (stereo not given) | -4.39% | 
77 | Cc1noc(C)c1-c1nccc(N2CCOCC2)n1 | -12.1% | 
78 | COc1ccccc1C(=O)OCC(=O)NCCNC(=O)COC(=O)c1ccccc1OC | -9.67% | 
79 | CC1(C)C=CC(=O)[C@]2(C)C1CC(=O)[C@]1(C)C2CC[C@@]2(C)C(c3ccoc3)OC(=O)C3OC321 (stereo not given in full) | 5.98% | 
80 | CC1=Nc2cc(C(=O)N3CCC(C)CC3)ccc2Sc2ccc(Cl)cc21 | -11.8% | 
81 | CCCCC/C=C\C/C=C\CCCCCCCCCC(=O)O | -17.4% [at 6.7 µM] | 
82 | COc1cc(OC)c2c(c1Cl)OC1(C2=O)C(O)=CC(=O)CC1C (stereo not given) | -10% | 
83 | COc1ccc(CCNc2nc3ccc(C)cc3n3cnnc23)cc1OC | -23.1% | 
84 | CSc1nc(Nc2ccc(F)cc2)cc(-c2ccccc2)n1 | -7.74% | 
85 | COCCn1c(=O)c(-c2cccs2)nc2cnc(N3CCN(C)CC3)nc21 | -1.14% | 
86 | C[N+](C)(C)CCCCCNCC12CC3CC(CC(C3)C1)C2 | -8.71% | 
87 | CC(C)CNc1ncnc2c1cnn2Cc1ccc(Cl)cc1 | -26.3% | 
88 | CCN(CC)CCCC(C)n1c2nc(=O)[nH]c(=O)c-2nc2cc(Cl)ccc21 (stereo not given) |  | 11.2 µM (active)
89 | CN(C)S(=O)(=O)c1ccc(C(=O)NCC(C)(C)N2CCOCC2)cc1 | -12.6% | 
90 | O=C(c1ccc(F)cc1)C1CCN(CCCCc2ccccc2)CC1 | -8.09% | 
91 | CC1(C(=O)O)CCN1C(=O)/C=C/c1ccccc1 (stereo not given) | -4.75% | 
92 | CCn1cc(CN2CCC(C(=O)Nc3cccc(-c4cccc(Cl)c4)c3)CC2)cn1 | -16.3% | 
93 | CCOc1ccccc1NC(=O)CSc1ncc(S(=O)(=O)c2ccc(C(C)(C)C)cc2)c(=O)[nH]1 | -2.88% | 
94 | Cc1nnc(SCc2cccc(Cl)c2)n(N)c1=O | -10.6% | 
95 | COc1ccc(CNC(=O)COC(=O)c2c(C)nn(-c3ccccc3)c2C)cc1OC |  | 39.8 µM (active)
96 | FC(F)(F)c1cccc(-c2cn[nH]c2C2CCCN(Cc3cccn3-c3ccccn3)C2)c1 (stereo not given) | -11.1% | 
97 | Cc1ccc(C(=O)Nc2ccc(OCc3cc(=O)n4c(C)csc4n3)cc2)cc1 | -2.45% | 
98 | COc1ccc(CCC(=O)c2c(O)cc(OC3OC(CO)C(O)C(O)C3O[C@@H]3OC(C)C(O)C(O)C3O)cc2O)cc1O (stereo not given in full) | 7.43% | 
99 | Cc1ccc2nc(NC(=O)C3CCN(S(=O)(=O)c4ccc5c(c4)oc(=O)n5C)CC3)sc2c1 |  | 12.6 µM (active)
100 | COc1ccc(/C=C2\NC(=O)[C@@H]3Cc4ccccc4CN3C2=O)cc1 | 28% | 
